According to PubChem BioAssay (NCATS):
Inconclusive results are not listed. The source made the active and inactive calls. Calls come from the whole dose curve; as a rule, active = well fitted curve in the direction sought with a large enough effect; inconclusive = small, poorly fitted or top-dose-only effect, or another doubt; inactive = no such curve, though single readings can be large; an effect the other way counts as inactive or inconclusive.

Experiments:
MKL-1 = experiment: qHTS assay to identify novel small-molecules to repurpose for Merkel cell carcinoma treatment (AID 1296009); details: MCC and control cell lines, CellTiter-Glo viability, 72 h; series mostly up to 46 µM; note: nearly all actives have a fitted effect of over 60% in size; note: potency is the fitted concentration of half-maximal effect
How it was run: (§1)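 CellTiter-Glo luminescence after 72 hr compound exposure at 37 degree celsius gave cell viability. Libraries NPC and MIPE were run as 8- and 11-point dose responses; RLUs normalized to DMSO (negative) and no-cell (cytotoxicity) controls.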

MKL-2 = experiment: as above; details: MCC and control cell lines, CellTiter-Glo viability, 72 h; series mostly up to 46 µM
How it was run: as §1

NIH3T3 = experiment: as above; details: MCC and control cell lines, CellTiter-Glo viability, 72 h; at 44.8 µM (top of the series) unless noted
How it was run: as §1

UISO = experiment: as above; details: MCC and control cell lines, CellTiter-Glo viability, 72 h; series mostly up to 46 µM
How it was run: as §1

WaGa = experiment: as above; details: MCC and control cell lines, CellTiter-Glo viability, 72 h; series mostly up to 46 µM
How it was run: as §1

CASKI = experiment: Primary qHTS to identify gynecologic anti-cancer compounds using libraries of approved drugs and bioactive compounds (AID 1345084); details: Gynecologic cancer cell panel viability, ATPlite luminescence, 48 h; series mostly up to 57.5 µM; note: nearly all actives have a fitted effect of over 55% in size
How it was run: (§2)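 Cells, 1,000 per well, plated 16 h, then exposed 48 h at 37 C to compounds. Viability by ATPlite luminescence after 15 min at room temperature.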

Es-2 = experiment: as above; details: Gynecologic cancer cell panel viability, ATPlite luminescence, 48 h; series mostly up to 57.5 µM
How it was run: as §2

HeLa = experiment: as above; details: Gynecologic cancer cell panel viability, ATPlite luminescence, 48 h; series mostly up to 57.5 µM
How it was run: as §2

Hek293T = experiment: as above; details: Gynecologic cancer cell panel viability, ATPlite luminescence, 48 h, control line for the selectivity index; series mostly up to 57.5 µM
How it was run: as §2

JEG-3 = experiment: as above; details: Gynecologic cancer cell panel viability, ATPlite luminescence, 48 h; series mostly up to 57.5 µM
How it was run: as §2

OV90 = experiment: as above; details: Gynecologic cancer cell panel viability, ATPlite luminescence, 48 h; series mostly up to 57.5 µM
How it was run: as §2

PA-1 = experiment: as above; details: Gynecologic cancer cell panel viability, ATPlite luminescence, 48 h; series mostly up to 57.5 µM
How it was run: as §2

SKOV3 = experiment: as above; details: Gynecologic cancer cell panel viability, ATPlite luminescence, 48 h; series mostly up to 57.5 µM
How it was run: as §2

Tov-21-G = experiment: as above; details: Gynecologic cancer cell panel viability, ATPlite luminescence, 48 h; series mostly up to 57.5 µM
How it was run: as §2

Tov112D = experiment: as above; details: Gynecologic cancer cell panel viability, ATPlite luminescence, 48 h; series mostly up to 57.5 µM
How it was run: as §2

[1] = Drug repurposing screens with cells derived from glioblastoma tumor samples (AID 1345199); details: GBM patient neurospheres viability, ATP luminescence, 48 h; Potency: tumour line A; series mostly up to 46.1 µM; note: nearly all actives have a fitted effect of over 40% in size
How it was run: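 Primary testing used CD133+ neurospheres from four GBM patients, seven concentrations, 48 h exposure and ATP-based viability; confirmation added three slower-growing patient lines.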

C33A = experiment: Primary qHTS to identify gynecologic anti-cancer compounds using libraries of approved drugs and bioactive compounds (AID 1345084); details: Gynecologic cancer cell panel viability, ATPlite luminescence, 48 h; series mostly up to 57.5 µM; note: nearly all actives have a fitted effect of over 55% in size
How it was run: as §2

Measured: Potency

CC[C@H]1OC(=O)[C@H](C)[C@@H](O[C@H]2C[C@@](C)(OC)[C@@H](O)[C@H](C)O2)[C@H](C)[C@@H](O[C@@H]2O[C@@H](C)C[C@H](N(C)C)[C@@H]2O)[C@](C)(O)C[C@@H](C)C(=O)[C@H](C)[C@@H](O)[C@]1(C)O
inactive: MKL-1 | MKL-2 | NIH3T3 | UISO | WaGa

Cc1nc(NC(=O)N2CCC[C@@H]2C(N)=O)sc1-c1ccnc(C(C)(C)C(F)(F)F)c1
inactive: MKL-1

CCCc1nc(C(C)(C)O)c(C(=O)O)n1Cc1ccc(-c2ccccc2-c2nn[nH]n2)cc1
inactive: MKL-1 | MKL-2 | NIH3T3 | UISO | WaGa

OCc1ccccc1O[C@@H]1O[C@H](CO)[C@H](O)[C@H](O)[C@H]1O
inactive: MKL-1 | MKL-2 | NIH3T3 | UISO | WaGa

CC(C)N(CC[C@H](c1ccccc1)c1cc(CO)ccc1O)C(C)C
inactive: MKL-1 | MKL-2 | NIH3T3 | UISO | WaGa

Nc1nc2c(c(=O)[nH]1)N(C=O)[C@H](CNc1ccc(C(=O)N[C@@H](CCC(=O)O)C(=O)O)cc1)CN2
inactive: MKL-1 | MKL-2 | NIH3T3 | UISO | WaGa

COc1cccc2c1C(=O)c1c(O)c3c(c(O)c1C2=O)C[C@@](O)(C(C)=O)C[C@H]3O[C@H]1C[C@H](N)[C@H](O)[C@H](C)O1
active: MKL-1 0.0332 µM | MKL-2 0.0235 µM | UISO 0.0469 µM

N[C@H]1CN(c2c(F)cc3c(=O)c(C(=O)O)cn(C4C[C@@H]4F)c3c2Cl)CC12CC2 (some centres undefined)
not listed: C33A
inactive: all other assays above

CC1(C)[C@H](O[C@H]2O[C@H](C(=O)O)[C@@H](O)[C@H](O)[C@H]2O[C@@H]2O[C@H](C(=O)O)[C@@H](O)[C@H](O)[C@H]2O)CC[C@@]2(C)[C@H]1CC[C@]1(C)[C@H]2C(=O)C=C2[C@H]3C[C@@](C)(C(=O)O)CC[C@]3(C)CC[C@]21C
inactive: MKL-1 | MKL-2 | NIH3T3 | UISO | WaGa | [1]

C[C@@H](Oc1ccc2[nH]nc(C=Cc3cnn(CCO)c3)c2c1)c1c(Cl)cncc1Cl
active: MKL-1 7.43 µM | UISO 20.9 µM
inactive: MKL-2

CCCCOc1ccc(C(=O)Nc2ccc(F)cc2F)cc1
not listed: Hek293T | SKOV3 | [1]
inactive: all other assays above

NC[C@H]1O[C@H](O[C@H]2[C@@H](O)[C@@H](O[C@H]3O[C@H](CO)[C@@H](O)[C@H](N)[C@@H]3O)[C@H](N)C[C@@H]2N)[C@H](N)C[C@H]1O
inactive: MKL-1 | MKL-2 | UISO | WaGa

C=C[C@@H]1CN2CCC1C[C@H]2[C@H](O)c1ccnc2ccc(OC)cc12 (some centres undefined)
inactive: MKL-1 | MKL-2 | UISO | WaGa

C=Cc1c(C)c2cc3nc(cc4[nH]c(cc5nc(cc1[nH]2)C(C)=C5CCC(=O)O)c(CCC(=O)OC)c4C)[C@@]1(C)C3=CC=C(C(=O)OC)[C@H]1C(=O)OC
active: MKL-1 0.0469 µM | MKL-2 0.0418 µM | UISO 0.469 µM

COc1cc(OC)cc(-c2ccc3ncc4ccc(=O)n(-c5ccc(N6CCNCC6)c(C(F)(F)F)c5)c4c3c2)c1
active: MKL-1 18.7 µM | MKL-2 8.33 µM | UISO 16.6 µM

Cc1cn([C@@H]2O[C@H](CO)[C@@H](O)[C@H]2F)c(=O)[nH]c1=O
not listed: [1]
inactive: all other assays above

N#CC(=C(N)Sc1ccc(N)cc1)c1ccccc1C(F)(F)F
inactive: MKL-1 | MKL-2 | UISO | WaGa

Cc1cc(-c2nnc3n2CCCCC3)c(C)n1-c1ccccc1
active: MKL-2 20.9 µM
inactive: MKL-1 | UISO

C[C@H]1C[C@H]2[C@@H]3CCC4=CC(=O)C=C[C@]4(C)[C@@H]3C(=O)C[C@]2(C)[C@@]1(O)C(=O)CO
inactive: MKL-1 | MKL-2 | NIH3T3 | UISO | WaGa | [1]

CN[C@H](CC(C)C)C(=O)N[C@H]1C(=O)N[C@@H](CC(N)=O)C(=O)N[C@@H]2C(=O)N[C@H]3C(=O)N[C@H](C(=O)N[C@H](C(=O)O)c4cc(O)cc(O)c4-c4cc3ccc4O)[C@H](O)c3ccc(c(Cl)c3)Oc3cc2cc(c3O[C@@H]2O[C@H](CO)[C@@H](O)[C@H](O)[C@@H]2O[C@H]2C[C@](C)(N)[C@H](O)[C@H](C)O2)Oc2ccc(cc2Cl)[C@H]1O
inactive: MKL-1 | MKL-2 | UISO | WaGa

COc1cc(C(C)C)c(Oc2cnc(NC(CO)CO)nc2N)cc1I
inactive: MKL-1 | MKL-2 | UISO | WaGa
